Calls of active or inactive are those of the source. Unless noted, no rule for the calls is given here.

Assay [1] relates to Wnt5a (protein binding on small-molecule microarray). Put plainly: Wnt5a binders on small-molecule microarray, primary screen, biophysical, 635/667 nm fluorescence (AID 1142).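 Also: fluorescence read at 667 nm with signal to noise per printed feature.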 As to conditions: 635 nm fluorescence, higher = more signal.
A short description of assay [2]: cell viability in Huh7 cells, primary screen, cytotoxicity control for HCV replication inhibitor project, CellTiter-Glo luminescence, basal, 48 h (AID 1143).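 Also: Huh7 hepatoma cells carrying a hepatitis C replication reporter with no stimulus; test concentration not given here.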 As to conditions: Huh7 HCV replicon, higher = more signal, called active from +8 up or from −8 down. (Cellular ATP, detected with luciferase, serves as a proxy for viable cell number.)
Assay [3] is described as follows: P. aeruginosa biofilm formation inhibitors, primary screen, PAO1 strain, BacTiter-Glo luminescence, LB-PBS (AID 1144). The settings on record: 12 h, higher = more signal.
A short description of assay [4]: CREB reporter modulators without forskolin, primary screen, cell-based, PC12, CRE-LacZ reporter, unstimulated (AID 1145). The settings on record: no forskolin, luminescence, 4.5 h, higher = more signal, called active from +8 up or from −8 down.
A short description of assay [5]: CREB reporter modulators under forskolin, primary screen, cell-based, PC12, CRE-LacZ reporter, forskolin-stimulated (AID 1146).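 Also: PC12 cells with 6xCRE LacZ reporter stimulated by forskolin 10 µM; beta-galactosidase reporter signal reflecting CREB driven transcription.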 The settings on record: luminescence, 4.5 h, higher = more signal, called active from +8 up or from −8 down.
Assay [6] addresses Streptavidin (Streptomyces avidinii) (UniProt P22629). Description: streptavidin binders on small-molecule microarray, primary screen, artefact control for SMM compound annotation, biophysical, 635/667 nm fluorescence (AID 1147).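 Also: signal reflects streptavidin binding to arrayed compounds as a control protein.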 The settings on record: streptavidin binding, higher = more signal.
A short description of assay [7]: small-molecule binders of probe aInhba, primary screen, biochemical, small-molecule microarray, 635/667 nm fluorescence (AID 1148).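 Also: score merges 667nm spot fluorescence with signal-to-noise for antibody binding to printed compounds.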 As to conditions: higher = more signal.
Assay [8] addresses Torsin-1A (Homo sapiens) (UniProt O14656). Description: torsin A binders from cell lysate, primary screen, small-molecule microarray, wild-type, 635/667 nm (AID 1149). The settings on record: COS7 hTOR1A-WT lysate, 635 nm fluorescence, higher = more signal.
The target is the same in assay [9]. Description: small-molecule binders of mutant TOR1A in lysate, primary screen, cell lysate, small-molecule microarray, COS7 lysate, 635/667 nm fluorescence (AID 1150).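 Also: score pools 667 nm emission and signal to noise measuring lysate protein binding.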 The settings on record: COS7 hTOR1A mutant lysate, 635 nm fluorescence, higher = more signal.
The subject of assay [10] is Sonic hedgehog protein (Shh). Description: small-molecule binders of Shh protein, primary screen, biochemical, small-molecule microarray, 635/667 nm fluorescence (AID 1151).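 Also: Shh protein binding to compounds spotted on small-molecule microarray slides; score combines spot fluorescence intensity with signal-to-noise across triplicate slides.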 As to conditions: small-molecule microarray binding, 635 nm fluorescence; higher = more signal.

Torsin-1A (Homo sapiens), sequence (O14656 whole entry, looked up): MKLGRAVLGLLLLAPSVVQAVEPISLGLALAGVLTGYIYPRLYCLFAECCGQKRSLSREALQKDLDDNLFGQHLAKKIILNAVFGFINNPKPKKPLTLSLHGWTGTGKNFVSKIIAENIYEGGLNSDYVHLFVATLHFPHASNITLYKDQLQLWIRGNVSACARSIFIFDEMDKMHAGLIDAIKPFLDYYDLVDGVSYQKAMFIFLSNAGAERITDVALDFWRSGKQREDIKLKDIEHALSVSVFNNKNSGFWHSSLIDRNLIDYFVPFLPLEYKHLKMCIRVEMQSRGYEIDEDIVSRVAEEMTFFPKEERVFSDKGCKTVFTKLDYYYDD
Streptavidin (Streptomyces avidinii), sequence (P22629 whole entry, looked up): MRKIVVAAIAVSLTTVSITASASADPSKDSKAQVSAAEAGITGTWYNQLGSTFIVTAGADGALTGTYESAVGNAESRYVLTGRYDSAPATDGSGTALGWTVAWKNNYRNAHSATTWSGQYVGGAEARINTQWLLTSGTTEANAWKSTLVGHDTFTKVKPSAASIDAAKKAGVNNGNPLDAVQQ

As for `COc1ccc(CCNC(=O)[C@@H]2c3ccccc3C(=O)N(Cc3ccccc3)[C@H]2c2ccc(CO)cc2)cc1`, the composite z-score in [1] was -0.039; in [6], 0.0585; in assay [7], -0.0195; with Torsin-1A (Homo sapiens) [8], -0.447; in the assay with Torsin-1A (Homo sapiens) [9], 0.954; in [10], 0.832. Moreover, the z-score in assay [2] was -2.05 (inactive); in assay [3] it was -1.57 (inactive); in assay [4], 0.971 (inactive); in assay [5], -1.15 (inactive).

For `COc1ccc(C#Cc2ccc3c(c2)[C@]2(C(=O)N3)[C@H](c3ccc(OCCO)cc3)N3[C@H](c4ccccc4)[C@H](c4ccccc4)OC(=O)[C@H]3[C@@H]2C(=O)N2CCN(c3ncccn3)CC2)cc1`, the composite z-score was 0.0992 in assay [1]; 0.819 in [6]; -0.0521 in assay [7]; 0.433 with Torsin-1A (Homo sapiens) [8]; 0.374 with Torsin-1A (Homo sapiens) [9]; 0.666 in [10]. Besides, the z-score in assay [2] is -3.47 (inactive); in assay [3], -0.385 (inactive); in assay [4], 0.0653 (inactive); in assay [5] it was -0.239 (inactive).

On to `COCCCNC(=O)[C@]1(CCS(=O)(=O)c2ccccc2)N=C(c2ccc(OCCCO)cc2)O[C@@H]1c1ccccc1`, for which the composite z-score stood at 0.118 in assay [1]; 1.43 in assay [6]; 0.371 in assay [7]; 0.972 in the assay with Torsin-1A (Homo sapiens) [8]; 1.33 with Torsin-1A (Homo sapiens) [9]; 0.306 in assay [10]. Moreover, the z-score in [2] is -1.63 (inactive); in assay [3] it was -0.812 (inactive); in assay [4], 0.638 (inactive); in assay [5] it was -1.33 (inactive).

Consider `C=C[C@H](C)[C@H](OC(=O)Nc1ccc(SC)cc1)c1ccc(O)c2ccccc12`, for which the composite z-score in [1] was 0.081; in assay [6], -0.635; in assay [7] it was -0.154; in the assay with Torsin-1A (Homo sapiens) [8], -0.252; with Torsin-1A (Homo sapiens) [9] it was -0.0104; in [10], 0.73. The z-score in assay [2] is -4.25 (inactive); in [3], -0.0275 (inactive); in [4], 0.0172 (inactive); in assay [5], 4.5 (inactive).

`C=CC[C@]1(C(=O)N(C)C)N=C(c2ccc(OCCCO)cc2)O[C@H]1c1ccccc1`: the composite z-score in assay [1] stood at 0.902; in assay [6] it was 0.197; in [7], 0.0471; with Torsin-1A (Homo sapiens) [8] it was 0.62; in the assay with Torsin-1A (Homo sapiens) [9], 1.27; in assay [10], 0.757. Also, the z-score was -4.69 (inactive) in assay [2], -0.87 (inactive) in [3], -0.38 (inactive) in assay [4] and -1.19 (inactive) in assay [5].

Consider `CN1C(=O)C2C=CC(C(O)COCc3ccccc3)N(Nc3ccccc3)C2C1=O` (stereo not given), for which the composite z-score in assay [1] is 0.122; in assay [6] it was 0.37; in [7] it was -0.018; with Torsin-1A (Homo sapiens) [8] it was -0.24; in the assay with Torsin-1A (Homo sapiens) [9], 0.162; in assay [10], 0.0686. Also, the z-score in assay [2] is 0.631 (inactive); in assay [3] it was -0.0726 (inactive); in assay [4] it was 1.59 (inactive); in [5] it was -0.236 (inactive).

Regarding `C=CCOC(=O)[C@H]1[C@@H]2C(=O)O[C@@H](c3ccccc3)[C@@H](c3ccccc3)N2[C@@H](c2ccc(OCCOC(=O)[C@H]3C[C@H]4C(=O)N[C@@H](CCCCN(C)C)C(=O)N4[C@H]3c3ccc(O)cc3)cc2)[C@]12C(=O)Nc1ccccc12`, the composite z-score is 0.468 in [1]; -0.0375 in assay [6]; 0.0748 in assay [7]; 0.539 with Torsin-1A (Homo sapiens) [8]; 0.674 in the assay with Torsin-1A (Homo sapiens) [9]; 1.42 in [10]. In addition, the z-score in [2] was -1.73 (inactive); in assay [3], -0.063 (inactive); in [4], -0.122 (inactive); in [5], -0.322 (inactive).

In the case of `COC(=O)[C@]1(Cc2ccccc2N=[N+]=[N-])N=C(c2ccc(OCCCO)cc2)O[C@@H]1c1ccccc1`, the composite z-score is 0.0416 in assay [1]; -0.189 in assay [6]; 0.125 in assay [7]; -0.53 with Torsin-1A (Homo sapiens) [8]; -0.23 with Torsin-1A (Homo sapiens) [9]; -0.148 in assay [10]. In addition, the z-score in assay [2] was -5.29 (inactive); in [3], -0.566 (inactive); in assay [4], 2.59 (inactive); in assay [5], 15.8 (active).

For `COCC(=C=CC[C@@H](O)c1ccccc1OCCO)C[C@@H](O)COCc1ccccc1`, the composite z-score in assay [1] was 0.561; in assay [6], -0.236; in assay [7] it was 0.799; in the assay with Torsin-1A (Homo sapiens) [8] it was 1.26; with Torsin-1A (Homo sapiens) [9], 0.717; in assay [10], 0.709. Further, the z-score is -1.43 (inactive) in [2], -0.137 (inactive) in [3], 8.9 (active) in assay [4] and -1.46 (inactive) in assay [5].

For the molecule `CC(C)CNC(=O)[C@@]1(c2ccc([N+](=O)[O-])cc2)CC(=O)N(C(C)C)[C@@H]1c1ccc(CO)cc1`, the composite z-score in [1] is -0.618; in assay [6] it was -1.19; in assay [7] it was -0.233; in the assay with Torsin-1A (Homo sapiens) [8], -0.486; with Torsin-1A (Homo sapiens) [9], -1.29; in [10], 0.225. Also, the z-score is -4.3 (inactive) in assay [2], -1.28 (inactive) in [3], -1.06 (inactive) in [4] and 0.107 (inactive) in assay [5].

On to `COCCCNC(=O)[C@@]1(C)c2ccccc2C(=O)N(c2ccc(C)cn2)[C@H]1c1ccc(CO)cc1`, for which the composite z-score in assay [1] is -0.259; in assay [6], -1.4; in assay [7], -0.202; with Torsin-1A (Homo sapiens) [8] it was 0.152; in the assay with Torsin-1A (Homo sapiens) [9], -1.17; in assay [10], -0.0308. Further, the z-score in assay [2] was 0.616 (inactive); in assay [3] it was -0.252 (inactive); in [4], 0.0279 (inactive); in assay [5] it was 0.208 (inactive).

(Values after PubChem BioAssay.)
